In PubChem BioAssay (EPA / NIEHS):
Records with an inconclusive call do not appear. The source made the active and inactive calls. How the source made its calls: active means hit-call score of the fitted dose curve at least 0.9, where 1 is the maximum; inconclusive means response in the unintended direction; inactive means score below 0.9.

Assay: ACEA_ER_AUC_viability: ACEA Biosciences xCELLigence Real-Time Cell Analysis on Estrogen Receptor Agonism for Viability (AID 2283782)
Method in brief: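 Read-out: real-time electrical impedance (RT-CES) area under curve, loss of signal taken as reduced viability, normalized to DMSO baseline. T-47D cells, charcoal-stripped serum medium, compounds up to 100 uM final, continuous exposure, 80 h.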

SMILES | outcome | AC50
NC(=O)C(F)(F)C(F)(F)C(F)(F)C(F)(F)C(F)(F)C(F)(F)C(F)(F)F | inactive | 
CCC(=O)OC(C)c1ccccc1 (stereo unspecified) |  | 79.9 µM (active)
COC(=O)c1ccc(C=O)cc1 | inactive | 
Oc1ccc2c(c1)CCC2 | inactive | 
C[Si](C)O[Si](C)C |  | 50 µM (active)
O=C1c2ccccc2C(=O)c2c(Cl)cccc21 | inactive | 
COCCC(=O)OC | inactive | 
OCCCc1cccnc1 | inactive | 
FC(F)(F)C(F)(F)C(F)(F)C(F)(F)C(F)(F)C(F)(F)CC[Si](Cl)(Cl)Cl | inactive | 
Cc1ccc(S(=O)(=O)C(I)I)cc1 |  | 4.22 µM (active)
CC(=O)C=O | inactive | 
CSc1ccc(Cl)cc1 | inactive | 
NCC(F)(F)C(F)(F)C(F)(F)C(F)(F)C(F)(F)C(F)(F)F | inactive | 
CC1=CCC(=O)O1 | inactive | 
CN1CN(C)CN(C)C1 | inactive | 
N#CCCOCCC#N | inactive | 
O=c1[nH]cccc1O |  | 25.7 µM (active)
CCc1ccc(C)nc1 | inactive | 
CC(C)OC(=O)COc1ccc(Cl)cc1Cl |  | 66.8 µM (active)
CC1=CC2C3C=CC(C3)C2C1C (stereo unspecified) |  | 50 µM (active)
FC(F)(F)C(F)(F)C(F)(F)C(F)(F)C(F)(F)C(F)(F)C(F)(F)CCI | inactive | 
CN(N=O)C(=O)N[C@@H]1[C@@H](O)[C@H](O)[C@@H](CO)O[C@@H]1O | inactive | 
OCCC(O)CO (stereo unspecified) | inactive | 
CCOC(C=C(C)CCC=C(C)C)OCC |  | 11.3 µM (active)
CSc1ccc(O)cc1C |  | 16.2 µM (active)
C=CC(=O)OCC(F)(F)C(F)(F)C(F)(F)C(F)(F)C(F)(F)C(F)(F)C(F)(F)C(F)F | inactive | 
